The values that follow come from PubChem BioAssay AID602409 (Sanford-Burnham Center for Chemical Genomics, 2012).

The other results are listed elsewhere or left out. Active and inactive are the calls of the source.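 The calls were made as follows: active = mean inhibition over four retests above 40%; inactive = the rest.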

The assay concerns the target C-X-C chemokine receptor type 6 (Homo sapiens) (UniProt O00574). Briefly: CXCR6 receptor antagonists, confirmation, cell-based, single concentration, beta-arrestin, luminescence (AID 602409).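 Also: receptor stimulated with 10 nM CXCL16 agonist; beta-galactosidase fragment complementation upon beta-arrestin recruitment to receptor; plate controls were CXCL16 plus DMSO for no effect and DMSO without CXCL16 for full effect.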 The note with it: CHO-K1 CXCR6 PathHunter beta-arrestin, at 20 µM, active compounds read high.

C-X-C chemokine receptor type 6 (Homo sapiens), sequence (O00574 whole entry, looked up, the tested form may be a part): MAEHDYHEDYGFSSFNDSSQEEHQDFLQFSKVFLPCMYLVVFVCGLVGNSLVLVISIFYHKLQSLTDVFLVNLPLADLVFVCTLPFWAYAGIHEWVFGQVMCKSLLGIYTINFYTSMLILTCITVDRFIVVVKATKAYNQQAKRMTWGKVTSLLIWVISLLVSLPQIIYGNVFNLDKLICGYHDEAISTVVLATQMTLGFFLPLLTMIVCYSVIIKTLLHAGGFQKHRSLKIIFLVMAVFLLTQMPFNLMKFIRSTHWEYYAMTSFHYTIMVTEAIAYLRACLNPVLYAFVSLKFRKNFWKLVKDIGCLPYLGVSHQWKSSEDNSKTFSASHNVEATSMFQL

For orientation: inhibition means the percentage by which the read-out fell short of the control. As for `CC(=O)OC1C2(CC3N4C(=O)C5(CO)SSC4(CC31O)C(=O)N5C)OC(C)C(C)(C)C2=O` (stereo unspecified), the inhibition is 68.1% (active).
